Screens as filed in PubChem BioAssay.
Hits are enriched below; roughly 2.1% of the tested compounds scored in any of these assays.
aDG glyco act = alpha-DG glycosylation activation; Pro5-aDG cells, alpha-DG glycosylation AlphaScreen (IIH6); 0% Pro5, 100% B10-LARGE cell signal; activation, % at 10 µM; 360,000 tested, 0.22% active; AID 624168;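 active means activation of at least 8% versus controls, or a plate z-score of at least 8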;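 further: Pro5 are CHO cells carrying HIG-tagged alpha-DG that lacks glycosylation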
NR2F2 inh = NR2F2 (human) inhibition, primary screen; HEK293T NGFI-A luciferase reporter, luminescence; AID 686940; 370,000 tested, 0.7% active; inhibition, % at 8.6 µM;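 active means inhibition above a per-plate cutoff, mean inhibition of test wells between control levels plus 3 SD, cut at about 38% in these data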;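 further: cells cotransfected with COUP-TFII expression vector driving the NGFI-A reporter; 0% = median of COUP-TF2 test wells and 100% = reporter-only cells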
Target sequence (P24468 whole entry, looked up): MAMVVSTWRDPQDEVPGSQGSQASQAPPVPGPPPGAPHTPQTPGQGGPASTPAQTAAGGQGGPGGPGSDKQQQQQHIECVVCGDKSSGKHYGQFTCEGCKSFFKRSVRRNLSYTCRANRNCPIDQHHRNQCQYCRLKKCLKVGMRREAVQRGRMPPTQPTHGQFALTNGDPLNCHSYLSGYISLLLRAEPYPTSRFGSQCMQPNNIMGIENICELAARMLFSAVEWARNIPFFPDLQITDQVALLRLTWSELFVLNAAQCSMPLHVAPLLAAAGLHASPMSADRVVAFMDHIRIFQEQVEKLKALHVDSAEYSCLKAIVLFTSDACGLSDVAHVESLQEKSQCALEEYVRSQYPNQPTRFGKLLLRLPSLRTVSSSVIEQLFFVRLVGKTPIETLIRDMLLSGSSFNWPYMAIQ
Env fusion inh = HIV envelope-mediated fusion inhibition; HeLa-JRFL Env/CEM21 cell fusion, luciferase; inhibition, % at 12.3 µM; 360,000 tested, 1.1% active;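 active means mean replicate inhibition score of at least 50 and every replicate individually at or above 50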;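 further: 0% = plate neutral controls and 100% = maraviroc near 300 nM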
GalR3 antag = human GalR3 antagonism | O60755 | HEK293 GalR3-CNG cAMP membrane potential fluorescence; galR3 body fused to GalR1 C-terminus | inhibition, % at 3 µM | 360,000 tested, 0.44% active | AID 651719;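 active means inhibition above the screen-wide average plus 3 SD, cut at about 13% in these data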;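 further: forskolin and galanin both at EC90 stimulate the cells; cAMP rise reported by CNG channel membrane potential dye signal; 0% = forskolin plus galanin with DMSO and 100% = forskolin alone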
Target sequence (O60755 1-299 limits assumed): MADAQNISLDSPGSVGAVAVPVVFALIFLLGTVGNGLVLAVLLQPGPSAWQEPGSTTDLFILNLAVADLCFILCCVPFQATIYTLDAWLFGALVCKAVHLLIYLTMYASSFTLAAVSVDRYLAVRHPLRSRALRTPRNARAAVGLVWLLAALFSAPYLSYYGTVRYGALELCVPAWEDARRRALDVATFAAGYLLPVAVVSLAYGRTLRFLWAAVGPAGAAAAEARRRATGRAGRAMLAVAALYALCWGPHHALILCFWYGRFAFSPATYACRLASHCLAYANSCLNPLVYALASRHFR
Gli-Sufu block = blocks Gli-Sufu signaling in a luciferase reporter. Sufu-KO-LIGHT fibroblasts, Gli luciferase reporter luminescence. inhibition, % at 5 µM. 340,000 tested, 0.74% active;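 active means inhibition above about 55%, limit read from the data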;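 further: 0% = DMSO-treated cells and 100% = wells with medium but no cells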
GalR3 antag conf = confirmation of human galanin receptor 3 antagonists; shares compounds with GalR3 antag; 1,600 tested, 59% active; HEK293 GalR3 CNG cAMP biosensor, membrane potential fluorescence; galR3 fused to GalR1 carboxy tail; challenged with forskolin and galanin at EC90; inhibition, % at 3 µM; AID 652245;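 active means inhibition above the primary screen's cutoff, the mean inhibition of all screened compounds plus 3 SD, cut at about 13% in these data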;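 further: 0% = forskolin plus galanin and 100% = forskolin alone with DMSO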
HEK-CNG parental = counter-screen for GalR3 antagonists: nonspecific agonists in parental HEK-CNG cells; shares compounds with GalR3 antag; HEK293-CNG parental cells, cAMP membrane potential fluorescence; normalised: DMSO wells 0%, forskolin wells 100%; activation, % at 3 µM; 1,600 tested, 10% active; AID 652268; in the data active means activation above about 1.3%
Numbers without * were called inactive; / = not tested or not shown; ! = a repeat was not active; [ ] = another dose, or the depositor's remark.

SMILES | aDG glyco act | NR2F2 inh | Env fusion inh | GalR3 antag | Gli-Sufu block | GalR3 antag conf | HEK-CNG parental
CC(CCc1ccc(O)cc1)NCc1ccc(Br)cc1 (configuration not stated) | 0 | -17 | 23 | 31* | 18 | 58* | 1
O=C(CCNS(=O)(=O)c1ccccc1)N1CCCCCC1 | 0 | -22 | -8 | 0 | -20 | / | /
Cc1cc(C)c2nc(N3C(=O)C(O)=C(C(=O)c4ccco4)C3c3cccc(O)c3)sc2c1 (configuration not stated) | 0 | -5 | / | 14* | 0 | 9 | 0
N#C[C@@H]1[C@@H](c2ccc(-c3cccc(F)c3)cc2)[C@@H](CO)N1S(=O)(=O)c1cccc(F)c1 | / | / | 3[16.7 µM] | / | / | / | /
O=[N+]([O-])c1ccc(N2CCCCC2)s1 | 0 | -14 | -79 | -6 | -4 | / | /
O=C(O)c1cc2c(N3CCC(Cc4ccccc4)CC3)ncnc2s1 | 0 | -7 | 5 | -3 | 2 | / | /
O=S(=O)(c1ccc(Cl)cc1)N1CCN(S(=O)(=O)N2CCCCCC2)CC1 | 0 | -20 | 15 | 16* | -15 | 3 | 0
CC(C)=C1Cc2ccccc2C1=O | 0 | 17 | 2 | 13* | -3 | 0 | 0
CC1(C)Cc2ccccc2-c2nnc(SCc3ccccc3)n21 | 0 | -23 | / | -4 | -19 | / | /
Brc1ccc(-c2ncc(-c3ccccc3)cn2)cc1 | 0 | -37 | / | / | -81 | 3 | 0
NC(=O)c1sc(=S)n2c1[nH]c(=O)c1sccc12 | 0 | -10 | 6 | 67* | -9 | -3 | 1
O=C(C(=O)N1CCC(Cc2ccccc2)CC1)c1ccccc1 | 0 | 6 | -27 | 16*! | / | -2 | 0
CCOC(=O)c1[nH]c2ccc(OC)cc2c1NS(=O)(=O)c1ccc(Cl)s1 | 0 | -16 | 0 | 103* | 4 | 92* | 0
O=c1oc2ccccc2c2c1C(c1ccc(Cl)cc1)Nc1ccc3ccccc3c1-2 (configuration not stated) | 2 | -10 | / | 15* | 11 | -2 | 0
COc1ccc(N2CCN(C(=O)NCc3ccc(OC)c(OC)c3)CC2)cc1 | 0 | 5 | -3 | -6 | 16 | / | /
O=[N+]([O-])c1c(Nc2ccccc2O)cc(Cl)c2nonc12 | 0 | 5 | -232 | 40* | 4 | 41* | 0
CCCC(=O)Nc1ccc2c(c1)C(=O)N(C)[C@H]1CC[C@H](CC(=O)Nc3ccccc3OC)O[C@@H]1CO2 | / | / | 11[16.7 µM] | / | / | / | /
CCCCCCNC(=O)CC(NS(=O)(=O)c1ccc(OC)cc1)C(C)C (configuration not stated) | 0 | 15 | / | 21* | 4 | -2 | 0
C[C@@H]1CN([C@H](C)CO)C(=O)c2ccccc2-c2ccccc2CO[C@@H]1CN(C)C(=O)Nc1cccc(C(F)(F)F)c1 | / | / | -1[16.7 µM] | / | / | / | /
COc1ccccc1CNc1nc(NCc2ccccc2SC)c2sccc2n1 | 1 | 34 | 19 | -10 | / | / | /
O=C(O)[C@]1(Cc2ccccc2)N=C(c2ccc(OCCCO)cc2)O[C@@H]1c1ccccc1 | / | / | 10[16.7 µM] | / | / | / | /
C[C@@H]1CCCCO[C@H](CN(C)Cc2ccc3c(c2)OCO3)[C@@H](C)CN([C@@H](C)CO)C(=O)c2cc(NC(=O)Nc3ccc(F)cc3)ccc2O1 | / | / | -29[16.7 µM] | / | / | / | /
Cc1noc(C)c1S(=O)(=O)Nc1ccc2c(c1)C(=O)N([C@H](C)CO)C[C@H](C)[C@@H](CN(C)S(=O)(=O)c1c(C)noc1C)OCCCC[C@H](C)O2 | / | / | -6[16.7 µM] | / | / | / | /
CC(=O)c1ccc(NC(=O)Nc2ccc(Br)cc2C)cc1 | 1 | 0 | -10 | 13* | -4 | -3 | 0
Cc1ccc(N2C(=O)c3ccccc3NC2C(C)Cc2ccc3c(c2)OCO3)cc1 (configuration not stated) | 0 | -17 | -61 | 39* | -14 | 48* | 0
SMILES | aDG glyco act | NR2F2 inh | Env fusion inh | GalR3 antag | Gli-Sufu block | GalR3 antag conf | HEK-CNG parental
O=C(Nc1ccc(N2CCN(c3ccc(O)cc3)CC2)cc1)Oc1ccccc1 | 0 | -15 | / | 0 | 11 | / | /
O=S(=O)(NCC[C@@H]1CC[C@@H](NS(=O)(=O)c2ccccc2Cl)[C@@H](CO)O1)c1ccc(F)cc1 | / | / | 1[16.7 µM] | / | / | / | /
CCC(Sc1nc2n[nH]c(C)c2c(=N)n1-c1cccc(Cl)c1C)C(=O)N(CC)CC (configuration not stated) | 0 | -27 | -306 | 17* | -6 | 71* | 1
Cc1ccc(-c2cnc3c(c2)C(=O)N([C@@H](C)CO)C[C@@H](C)[C@H](CN(C)CC2CCOCC2)O3)cc1 | / | / | -8[16.7 µM] | / | / | / | /
O=C(Nc1nc(-c2cc(F)ccc2F)cs1)C1=NN(c2ccccc2)C(=O)CC1 | 0 | -1 | 14 | -2 | 6 | / | /
O=C(/C=C/c1ccccc1)NC(NC(=S)Nc1ccc(Cl)cc1Cl)C(Cl)(Cl)Cl (configuration not stated) | 5 | / | / | / | 10 | / | /
CN1c2ccccc2C(C)(C)C12C=Nc1c(ccc3ccccc13)O2 (configuration not stated) | 0 | 13 | / | 4 | -11 | / | /
COc1ccc(S(=O)(=O)N2CCSC2)cc1C | 0 | 10 | -5 | -8 | -6 | / | /
COc1ccccc1Oc1ccc2c(c1)C(=O)N(c1cccc3ncccc13)C2=O | 0 | 29 | 8 | 58* | 4 | 46* | -1
Nc1ncnc2c1ncn2[C@@H]1O[C@H](CO)C[C@H]1O | 0 | -11 | 12 | 16* | -5 | 30* | 0
CC(C)NC(=O)N[C@@H]1CC[C@H](CCn2cc(-c3ccc(F)cc3)nn2)O[C@H]1CO | / | / | 5[16.7 µM] | / | / | / | /
C[C@@H]1CN([C@H](C)CO)C(=O)c2cc(C#Cc3ccccc3F)cnc2O[C@H]1CN(C)C(=O)C1CCC1 | / | / | 20[16.7 µM] | / | / | / | /
CCC1=Nc2cc(C(=O)NCC3CCCO3)ccc2Sc2ccc(Cl)cc21 (configuration not stated) | 0 | -35 | -6 | 16* | -4 | 9 | 0
O=C(NS(=O)(=O)N1CCCC1)C1=C(N2CCCC2)COC1=O | 0 | -83 | 12 | / | -22 | 0 | 0
COCCn1c(SCCCC(=O)c2ccc(Br)cc2)nnc1-c1ccncc1 | 3 | 33 | / | 18* | 27 | 38* | 0
COCc1ccc(C(=O)Nc2cccc(S(=O)(=O)N(C)c3ccccc3)c2)cc1 | 1 | 29 | 32 | -8 | 4 | / | /
COc1cc(OC)c2cc[nH]c2c1 | 0 | -7 | 17 | 18* | 40 | 5 | 0
C[C@H](CO)N1C[C@H](C)[C@@H](CN(C)Cc2ccncc2)Oc2cc(C#CC3CC3)ccc2S1(=O)=O | / | / | -2[16.7 µM] | / | / | / | /
O=C(C[C@H]1C=C[C@H](NC(=O)C2CC2)[C@@H](CO)O1)NCCCN1CCOCC1 | / | / | 1[16.7 µM] | / | / | / | /
COC(CNS(=O)(=O)c1ccc(S(=O)(=O)N2CCCC2)cc1)OC | 0 | 2 | -1 | 13* | -10 | 7 | 0
O=C(O)COc1ccc(/C=C/c2ccc3cccc([N+](=O)[O-])c3n2)cc1 | 0 | -4 | / | 16* | -4 | 21* | 0
